Results from PubChem BioAssay (NCATS).
Records with an inconclusive call do not appear. A call without a number means that no potency is given here. Unmarked numbers belong to inactive results. Active and inactive are the calls of the source. The call rests on the fitted dose curve; in most records, active means well fitted inhibition curve with a large enough effect; inconclusive means small, poorly fitted or top-dose-only effect; inactive means flat fitted curve, though single readings scatter. Square brackets hold non-standard residues; d marks the D form. Peptide text beside a SMILES is read from it. pGlu = O=C1CC[C@@H](C(=O)O)N1

Tests used:
[1] = target: Glutathione peroxidase 1 (Homo sapiens) (UniProt P07203); test: Primary qHTS Assay for Inhibitors of Recombinant Selenoprotein Glutathione Peroxidase 1 (GPX1) (AID 1845191); further: potency means the concentration at half of the fitted maximal effect
Procedure, shortened: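 10 nM GPX1 + cpd, 30 min RT; start w/ 1 mM GSH, 0.5 mM cumene hydroperoxide, 0.5 mM NADPH, 100 nM GR, 0.01% BSA; buffer 50 mM Tris-HCl pH 7.5, 2 mM EDTA, 150 mM NaCl; Fl 340/450, 0 & 15 min.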

[2] = target: Phospholipid hydroperoxide glutathione peroxidase GPX4 (Homo sapiens) (UniProt P36969); test: Primary qHTS Assay for Inhibitors of Recombinant Selenoprotein Glutathione Peroxidase 4 (GPX4) (AID 1845192)
Procedure, shortened: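 NADPH consumption, followed by fluorescence at 340/450 nm between 0 and 15 min, reports GPX4 activity via coupled glutathione reductase (100 nM). Enzyme 200 nM was pre-exposed to compound 30 min; 0.5 mM cumene hydroperoxide and 1 mM GSH served as substrates.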
Further: nearly all actives have a fitted effect of over 65% in size.

Chain of Glutathione peroxidase 1 (Homo sapiens) (P07203 whole entry, looked up): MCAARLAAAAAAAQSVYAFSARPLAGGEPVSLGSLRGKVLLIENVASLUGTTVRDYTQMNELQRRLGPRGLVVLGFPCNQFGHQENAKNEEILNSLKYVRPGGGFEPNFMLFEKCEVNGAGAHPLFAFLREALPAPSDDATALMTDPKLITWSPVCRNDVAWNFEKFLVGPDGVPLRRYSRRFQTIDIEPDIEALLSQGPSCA
Chain of Phospholipid hydroperoxide glutathione peroxidase GPX4 (Homo sapiens) (P36969 whole entry, looked up): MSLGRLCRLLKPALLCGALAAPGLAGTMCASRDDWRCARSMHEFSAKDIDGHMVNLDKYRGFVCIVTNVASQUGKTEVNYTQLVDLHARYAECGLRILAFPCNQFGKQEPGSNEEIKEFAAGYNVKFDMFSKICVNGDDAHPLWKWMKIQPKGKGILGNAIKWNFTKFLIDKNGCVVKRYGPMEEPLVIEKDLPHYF

Row | Compound | Potency [1] | Potency [2]
1 | CC(=O)CCC1C(=O)N(c2ccccc2)N(c2ccccc2)C1=O | inactive | –
2 | CCNC(=O)[C@H]1CCCN1C(=O)[C@H](CCCN=C(N)N)NC(=O)[C@H](CC(C)C)NC(=O)[C@H](CC(C)C)NC(=O)[C@@H](Cc1ccc(O)cc1)NC(=O)[C@H](CO)NC(=O)[C@@H](Cc1c[nH]c2ccccc12)NC(=O)[C@H](Cc1cnc[nH]1)NC(=O)[C@@H]1CCC(=O)N1 ([pGlu]H[dW]S[dY]LLR[dP]-NHEt) | inactive | –
3 | N=c1sc2c(n1CC(=O)c1ccc([N+](=O)[O-])cc1)CCCC2 | inactive | –
4 | O=S(=O)(Nc1cccc(-c2ccc(N3CCOCC3)nn2)c1)c1cc(C(F)(F)F)ccc1Cl | inactive | –
5 | C=C1/C(=C/C=C2\CCC[C@]3(C)[C@@H]([C@H](C)CCCC(C)(C)O)CC[C@@H]23)C[C@@H](O)[C@@H](OCCCO)[C@@H]1O | inactive | –
6 | Cc1nc2c(C#N)c[nH]n2c(=O)c1C(C)C | inactive | –
7 | O=C(NCC(=O)N1CCCCC1)Nc1ccc2nnsc2c1 | inactive | –
8 | CCO/N=C(\C(=O)N[C@@H]1C(=O)N2C(C(=O)O)=C(Sc3nc(-c4cc[n+](C)cc4)cs3)CS[C@H]12)c1nsc(NP(=O)(O)O)n1 | 4.04 µM (active) | –
9 | Cc1ccc(C(=O)/C=C/c2ccccc2)s1 | inactive | –
10 | CNCCN1CCC(OCc2ccccc2)CC1 | inactive | –
11 | COCC1=C(C(=O)O)N2C(=O)[C@@H](NC(=O)/C(=N\OC)c3csc(N)n3)[C@H]2SC1 | 18 µM (active) | –
12 | O=C(N[C@H]1CCS[C@H]2CCC[C@@H](C(=O)O)N2C1=O)[C@@H](S)Cc1ccccc1 | 10.1 µM (active) | –
13 | O=c1cc(N2CCOCC2)oc2c1ccc1ccccc12 | inactive | –
14 | CC(C)(O)CNc1ncc(-c2ccnc(Nc3ccnc(Cl)c3)n2)c(CC2CC2)n1 | inactive | –
15 | Nc1c(C(=O)Nc2ccc(F)cc2)sc2nc(-c3cccs3)cc(C(F)(F)F)c12 | 14.3 µM (active) | –
16 | Cc1ccc2occ(-c3cc(-c4ccc(F)cc4)nc4c3COc3ccc(F)cc3-4)c(=O)c2c1 | inactive | –
17 | CC1(COc2ccc(N3CCC(Oc4ccc(OC(F)(F)F)cc4)CC3)cc2)Cn2cc([N+](=O)[O-])nc2O1 (configuration not stated) | inactive | –
18 | CC(C)N(CCCCOCC(=O)O)c1cnc(-c2ccccc2)c(-c2ccccc2)n1 | inactive | –
19 | COc1ccccc1Nc1nc(-c2sc(NC(C)=O)nc2C)cs1 | 20.2 µM (active) | –
20 | CCn1c(-c2nc3cc(C(=O)N4CCC[C@@H](N)C4)cc(OC)c3n2C)cc2ccccc21 | inactive | –
21 | CS(=O)(=O)n1cc2c(n1)CN([C@H]1CO[C@H](c3cc(F)ccc3F)[C@@H](N)C1)C2 | inactive | –

Row | Compound | Potency [1] | Potency [2]
22 | CC(C)n1cnc2c(NCc3ccccc3)nc(NCCCO)nc21 | inactive | –
23 | O=C(c1cccc(Br)c1)N1CCC(N2CCCC2)CC1 | inactive | –
24 | Cc1cncc(CN2CCC(=C3c4ccc(Cl)cc4CCc4cccnc43)CC2)c1 | inactive | –
25 | CCN1CCN(C2(C(=O)NCCc3ccccc3)Cc3ccccc3C2)CC1 | inactive | –
26 | C[C@@H]1[C@H](C)CC[C@]2(C(=O)O[C@@H]3O[C@@H](CO[C@@H]4O[C@@H](CO)[C@@H](O[C@@H]5O[C@@H](C)[C@@H](O)[C@@H](O)[C@H]5O)[C@@H](O)[C@H]4O)[C@@H](O)[C@@H](O)[C@H]3O)CC[C@]3(C)C(=CC[C@H]4[C@@]5(C)C[C@@H](O)[C@@H](O)[C@](C)(CO)[C@@H]5CC[C@@]43C)[C@H]12 | inactive | –
27 | O=C(O)CCN(O)C(=O)CCCCCCCCC1CC1 | inactive | –
28 | Cn1c(=O)oc2ccc(C(=O)N[C@H](C3CCNCC3)C3CC(O)C3)cc21 (some centres not stated) | inactive | –
29 | CC/C=C(\C(=O)N[C@H]1C(=O)N2C(C(=O)OCOC(=O)C(C)(C)C)=C(COC(N)=O)CS[C@H]12)c1csc(N)n1 | 6.26 µM (active) | –
30 | CCN1CCN(C(c2ccc(C)cc2)c2sc3nc(-c4ccco4)nn3c2O)CC1 (configuration not stated) | inactive | –
31 | COc1ccc(C[C@H](NC(=O)[C@H](C)NC(=O)CN2CCOCC2)C(=O)N[C@@H](Cc2ccccc2)C(=O)[C@@]2(C)CO2)cc1 | inactive | –
32 | CN(C)c1ccc(C(=O)NCCCCCC(=O)NO)cc1 | inactive | –
33 | O=[N+]([O-])c1ccc(Nc2nc(N3CCOCC3)nc(N3CCOCC3)n2)cc1 | inactive | –
34 | COc1cc([C@@H]2c3cc4c(cc3[C@@H](O[C@@H]3O[C@@H]5CO[C@@H](C)O[C@H]5[C@H](O)[C@H]3O)[C@H]3COC(=O)[C@H]23)OCO4)cc(OC)c1OP(=O)(O)O | inactive | –
35 | O=C1CCC(C(=O)O)N1 (configuration not stated) | inactive | inactive
36 | CN[C@@H]1[C@H](O[C@H]2[C@H](O[C@@H]3[C@@H](O)[C@H](O)[C@@H](N=C(N)N)[C@H](O)[C@H]3NC(=N)N)O[C@@H](C)[C@]2(O)CO)O[C@@H](CO)[C@H](O)[C@H]1O | inactive | –
37 | NNCCc1ccc(NC(=O)CCCc2ccccc2)cc1 | inactive | –
38 | O=S1(=O)CCN(CN2CCS(=O)(=O)NC2)CN1 | inactive | –
39 | O=C(CCl)Nc1ccc(S(=O)(=O)c2ccc(NC(=O)CCl)cc2)cc1 | inactive | –
40 | O=C1COc2c(CCNCCN(C(=O)CCNCCc3ccc(Cl)c(Cl)c3)C3CCCCC3)ccc(O)c2N1 | inactive | –
41 | COc1ccc(OC)c(N2C(=O)C(Cl)=C(N3CCCCC3)C2=O)c1 | inactive | –
